The results in this text go back to PubChem BioAssay (EPA / NIEHS).

Records with an inconclusive call do not appear. Activity calls are given as the source filed them. The calls were made as follows: active = hit-call score of the fitted dose curve at least 0.9, where 1 is the maximum; inconclusive = response in the unintended direction; inactive = score below 0.9.

Experiment [1] concerns the target human Peroxisome Proliferator-activated Receptor delta (PPARd), PPARD (gene 5467) (UniProt Q03181). Put plainly: ATG_PPARd_TRANS: Attagene TRANS-FACTORIAL HepG2 Assay for human Peroxisome Proliferator-activated Receptor delta (PPARd) (AID 2283002). In short, it runs like this:
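Read-out is induced reporter mRNA, quantified by RT-PCR with fluorescent labelling and capillary electrophoresis after 24 h dosing. Cells are HepG2 transiently carrying multiple GAL4-UAS reporter units driven by exogenous NR-GAL4 chimeras; DMSO serves as baseline.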

In experiment [2] the target is Peroxisome proliferator-activated receptor gamma (Homo sapiens) (UniProt P37231). The experiment can be described thus: ATG_PPARg_TRANS: Attagene TRANS-FACTORIAL HepG2 Assay for human Peroxisome Proliferator-activated Receptor-gamma (PPARg) (AID 2283007). In short, it runs like this:
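Chimeric NR-Gal4 transactivation is measured in transiently transfected HepG2 cells by reporter mRNA induction at 24 h. Detection uses RT-PCR with fluorescent labelling and capillary electrophoresis; DMSO defines baseline.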

Experiment [3] deals with Nuclear receptor subfamily 1 group I member 2 (Homo sapiens) (UniProt O75469). Put plainly: ATG_PXR_TRANS: Attagene TRANS-FACTORIAL HepG2 Assay for human Pregnane X Receptor (PXR) (AID 2283008). The method in brief: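 Multiplexed TRANS reporter panel in HepG2; this component tracks PXR-Gal4-driven reporter mRNA after 24 h dosing, measured by RT-PCR with capillary electrophoresis fluorescence, fitted against DMSO.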
Sequence of Nuclear receptor subfamily 1 group I member 2 (Homo sapiens) (O75469 whole entry, looked up, the tested form may be a part): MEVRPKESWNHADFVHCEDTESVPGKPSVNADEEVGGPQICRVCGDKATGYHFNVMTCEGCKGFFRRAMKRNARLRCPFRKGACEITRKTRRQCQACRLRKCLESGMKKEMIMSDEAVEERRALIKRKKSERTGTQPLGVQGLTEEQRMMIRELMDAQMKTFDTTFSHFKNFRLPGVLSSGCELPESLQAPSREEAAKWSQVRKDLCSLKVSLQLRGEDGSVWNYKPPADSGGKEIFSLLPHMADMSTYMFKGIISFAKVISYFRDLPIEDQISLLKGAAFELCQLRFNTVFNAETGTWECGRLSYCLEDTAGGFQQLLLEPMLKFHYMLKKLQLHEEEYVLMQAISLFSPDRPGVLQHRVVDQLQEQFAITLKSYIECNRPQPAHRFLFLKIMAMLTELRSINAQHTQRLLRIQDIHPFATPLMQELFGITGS

For experiment [4], the target named is Retinoic acid receptor RXR-alpha (Homo sapiens) (UniProt P19793). Put plainly: ATG_RXRa_TRANS: Attagene TRANS-FACTORIAL HepG2 Assay for human Retinoid X Receptor alpha (RXRa) (AID 2283012). The method in brief:
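Chimeric NR-GAL4 trans-activation in HepG2, 24 h treatment; reporter transcripts quantified by fluorescence on capillary electrophoresis, analysed for upward change from DMSO.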

In experiment [5] the target is human RAR-related Orphan Receptor gamma (RORg), RORC (gene 6097) (UniProt P51449). Put plainly: ATG_RORg_TRANS: Attagene TRANS-FACTORIAL HepG2 Assay for human RAR-related Orphan Receptor gamma (RORg) (AID 2283011). The method in brief:
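HepG2 cells transiently transfected with GAL4-UAS reporter units and chimeric RORg-Gal4 construct; after 24 h chemical exposure, reporter mRNA measured by RT-PCR with fluorescent capillary electrophoresis, gain of signal fitted against DMSO.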

The target of experiment [6] is human Thyroid Receptor alpha (THRa1), THRA (gene 7067) (UniProt P10827). The experiment can be described thus: ATG_THRa1_TRANS: Attagene TRANS-FACTORIAL HepG2 Assay for human Thyroid Receptor alpha (THRa1) (AID 2283014). The method in brief:
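HepG2 cells transiently transfected with chimeric NR-Gal4 and GAL4-UAS reporter units, dosed 24 h. Reporter mRNA quantified by RT-PCR, fluorescent labeling, HpaI digestion and capillary electrophoresis; gain-of-signal fit versus DMSO.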

Experiment [7] deals with human Retinoic Acid Receptor gamma (RARg), RARG (gene 5916) (UniProt P13631). The experiment can be described thus: ATG_RARg_TRANS: Attagene TRANS-FACTORIAL HepG2 Assay for human Retinoic Acid Receptor gamma (RARg) (AID 2283009). In short, it runs like this: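 Gain-of-signal relative to DMSO is reported from fluorescent capillary electrophoresis of RT-PCR reporter products. These came from HepG2 cells expressing transfected RARg-GAL4 chimeras with UAS reporters, harvested 24 h after dosing.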
Sequence of human Retinoic Acid Receptor gamma (RARg), RARG (gene 5916) (P13631 whole entry, looked up, the tested form may be a part): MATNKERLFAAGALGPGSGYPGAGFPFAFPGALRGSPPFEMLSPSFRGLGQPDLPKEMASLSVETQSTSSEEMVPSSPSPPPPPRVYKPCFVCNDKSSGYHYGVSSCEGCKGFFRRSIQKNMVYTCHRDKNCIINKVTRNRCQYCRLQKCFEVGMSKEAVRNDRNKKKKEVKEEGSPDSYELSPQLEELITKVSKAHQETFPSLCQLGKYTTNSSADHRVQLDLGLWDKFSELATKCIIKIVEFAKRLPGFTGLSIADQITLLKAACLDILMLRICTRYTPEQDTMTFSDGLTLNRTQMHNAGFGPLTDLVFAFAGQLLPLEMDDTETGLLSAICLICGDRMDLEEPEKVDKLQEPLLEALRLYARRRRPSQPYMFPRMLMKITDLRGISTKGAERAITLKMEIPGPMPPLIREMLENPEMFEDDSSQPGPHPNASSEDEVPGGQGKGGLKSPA

The target in experiment [8] is human Retinoid X Receptor beta (RXRb), RXRB (gene 6257) (UniProt P28702). The experiment can be described thus: ATG_RXRb_TRANS: Attagene TRANS-FACTORIAL HepG2 Assay for human Retinoid X Receptor beta (RXRb) (AID 2283013). The method in brief:
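After a 24 h incubation with test chemical, transfected HepG2 cells carrying NR-Gal4 fusions and GAL4-UAS reporter transcription units yield RNA whose reporter cDNA is FAM-labelled, HpaI-cut and sized by capillary electrophoresis; increases over DMSO are scored.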

In experiment [9] the target is human RAR-related Orphan Receptor beta (RORb), RORB (gene 6096) (UniProt Q92753). The experiment can be described thus: ATG_RORb_TRANS: Attagene TRANS-FACTORIAL HepG2 Assay for human RAR-related Orphan Receptor beta (RORb) (AID 2283010). In short, it runs like this:
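Multiplexed transcription-factor reporter assay: HepG2 cells transiently carrying NR-Gal4/GAL4-UAS constructs, 24 h treatment, mRNA quantified by RT-PCR plus capillary electrophoresis fluorescence; activity scored as induction over DMSO.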

The target in experiment [10] is Retinoic acid receptor alpha (Homo sapiens) (UniProt P10276). The experiment can be described thus: ATG_RARa_TRANS: Attagene TRANS-FACTORIAL HepG2 Assay for human Retinoic Acid Receptor alpha (RARa) (AID 2283005). The method in brief: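 Reporter transcripts, measured by RT-PCR with fluorescent labeling and capillary electrophoresis after 24 h dosing, reflect activity of an exogenous human RARa–GAL4 fusion in transiently transfected HepG2. Fitted for increase relative to DMSO.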
Sequence of Retinoic acid receptor alpha (Homo sapiens) (P10276 whole entry, looked up, the tested form may be a part): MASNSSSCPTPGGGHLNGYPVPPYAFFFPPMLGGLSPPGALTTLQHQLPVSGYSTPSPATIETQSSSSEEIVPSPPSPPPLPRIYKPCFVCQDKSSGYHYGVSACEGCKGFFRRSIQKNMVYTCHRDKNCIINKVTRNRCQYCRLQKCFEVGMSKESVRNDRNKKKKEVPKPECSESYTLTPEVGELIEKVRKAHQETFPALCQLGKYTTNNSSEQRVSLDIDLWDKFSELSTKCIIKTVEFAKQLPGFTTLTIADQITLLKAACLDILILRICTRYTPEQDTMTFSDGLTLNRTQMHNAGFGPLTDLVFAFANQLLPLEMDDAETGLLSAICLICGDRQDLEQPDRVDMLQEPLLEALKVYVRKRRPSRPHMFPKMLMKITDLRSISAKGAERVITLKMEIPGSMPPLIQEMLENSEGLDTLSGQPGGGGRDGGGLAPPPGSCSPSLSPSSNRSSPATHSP

Sequence of human Retinoid X Receptor beta (RXRb), RXRB (gene 6257) (P28702 whole entry, looked up, the tested form may be a part): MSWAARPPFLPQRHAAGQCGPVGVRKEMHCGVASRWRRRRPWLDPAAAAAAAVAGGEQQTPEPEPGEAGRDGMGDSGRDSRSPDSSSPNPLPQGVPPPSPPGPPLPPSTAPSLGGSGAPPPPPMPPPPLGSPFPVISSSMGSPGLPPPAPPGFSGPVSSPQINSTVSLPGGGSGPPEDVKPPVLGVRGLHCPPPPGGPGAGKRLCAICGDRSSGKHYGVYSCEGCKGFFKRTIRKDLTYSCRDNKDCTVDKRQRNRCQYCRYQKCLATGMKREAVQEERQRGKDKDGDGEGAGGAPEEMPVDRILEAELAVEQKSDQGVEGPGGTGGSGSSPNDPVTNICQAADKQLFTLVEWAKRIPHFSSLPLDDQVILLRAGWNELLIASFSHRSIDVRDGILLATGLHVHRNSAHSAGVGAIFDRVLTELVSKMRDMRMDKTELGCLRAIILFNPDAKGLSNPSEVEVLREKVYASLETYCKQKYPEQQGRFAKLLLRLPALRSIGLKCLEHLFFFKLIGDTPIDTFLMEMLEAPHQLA
Sequence of human Thyroid Receptor alpha (THRa1), THRA (gene 7067) (P10827 whole entry, looked up, the tested form may be a part): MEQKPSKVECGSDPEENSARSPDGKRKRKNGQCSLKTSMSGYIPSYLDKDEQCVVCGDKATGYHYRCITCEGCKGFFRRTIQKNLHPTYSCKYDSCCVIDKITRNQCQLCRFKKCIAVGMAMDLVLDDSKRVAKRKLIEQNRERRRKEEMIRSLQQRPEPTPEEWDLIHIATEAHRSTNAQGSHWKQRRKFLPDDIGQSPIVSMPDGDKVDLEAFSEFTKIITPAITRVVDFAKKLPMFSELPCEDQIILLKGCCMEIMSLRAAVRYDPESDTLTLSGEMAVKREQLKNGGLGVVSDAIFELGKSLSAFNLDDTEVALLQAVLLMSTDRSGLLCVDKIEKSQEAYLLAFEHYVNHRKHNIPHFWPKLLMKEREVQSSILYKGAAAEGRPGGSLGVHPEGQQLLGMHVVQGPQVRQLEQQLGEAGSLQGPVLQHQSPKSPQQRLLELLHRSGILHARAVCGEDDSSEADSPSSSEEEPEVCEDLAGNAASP
Sequence of Peroxisome proliferator-activated receptor gamma (Homo sapiens) (P37231 whole entry, looked up, the tested form may be a part): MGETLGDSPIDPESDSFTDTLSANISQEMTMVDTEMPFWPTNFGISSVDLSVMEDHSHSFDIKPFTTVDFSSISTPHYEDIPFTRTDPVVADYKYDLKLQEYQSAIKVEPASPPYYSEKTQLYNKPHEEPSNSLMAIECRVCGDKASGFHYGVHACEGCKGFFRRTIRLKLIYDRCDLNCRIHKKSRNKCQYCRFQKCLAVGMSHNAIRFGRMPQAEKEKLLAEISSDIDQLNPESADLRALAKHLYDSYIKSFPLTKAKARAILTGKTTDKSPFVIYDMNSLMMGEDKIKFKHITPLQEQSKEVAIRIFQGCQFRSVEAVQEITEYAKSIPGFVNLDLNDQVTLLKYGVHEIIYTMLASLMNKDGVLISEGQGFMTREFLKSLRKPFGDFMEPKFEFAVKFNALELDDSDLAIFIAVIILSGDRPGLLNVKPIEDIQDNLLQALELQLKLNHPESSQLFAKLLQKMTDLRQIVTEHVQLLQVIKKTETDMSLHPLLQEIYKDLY
Sequence of human RAR-related Orphan Receptor gamma (RORg), RORC (gene 6097) (P51449 whole entry, looked up, the tested form may be a part): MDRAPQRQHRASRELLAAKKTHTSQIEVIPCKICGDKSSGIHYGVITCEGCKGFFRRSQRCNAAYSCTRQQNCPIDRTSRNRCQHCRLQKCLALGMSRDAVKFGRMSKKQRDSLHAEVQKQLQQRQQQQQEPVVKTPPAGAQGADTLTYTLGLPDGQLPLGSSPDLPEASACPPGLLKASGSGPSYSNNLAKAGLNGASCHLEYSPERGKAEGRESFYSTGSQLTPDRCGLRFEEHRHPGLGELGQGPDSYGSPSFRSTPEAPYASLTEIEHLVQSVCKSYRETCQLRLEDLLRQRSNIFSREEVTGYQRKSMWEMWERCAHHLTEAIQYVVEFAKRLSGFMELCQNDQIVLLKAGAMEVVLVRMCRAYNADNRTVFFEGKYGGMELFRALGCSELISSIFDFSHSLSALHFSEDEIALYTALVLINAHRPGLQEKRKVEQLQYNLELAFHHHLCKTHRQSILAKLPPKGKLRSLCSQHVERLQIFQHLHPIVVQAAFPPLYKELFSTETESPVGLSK
Sequence of human RAR-related Orphan Receptor beta (RORb), RORB (gene 6096) (Q92753 whole entry, looked up, the tested form may be a part): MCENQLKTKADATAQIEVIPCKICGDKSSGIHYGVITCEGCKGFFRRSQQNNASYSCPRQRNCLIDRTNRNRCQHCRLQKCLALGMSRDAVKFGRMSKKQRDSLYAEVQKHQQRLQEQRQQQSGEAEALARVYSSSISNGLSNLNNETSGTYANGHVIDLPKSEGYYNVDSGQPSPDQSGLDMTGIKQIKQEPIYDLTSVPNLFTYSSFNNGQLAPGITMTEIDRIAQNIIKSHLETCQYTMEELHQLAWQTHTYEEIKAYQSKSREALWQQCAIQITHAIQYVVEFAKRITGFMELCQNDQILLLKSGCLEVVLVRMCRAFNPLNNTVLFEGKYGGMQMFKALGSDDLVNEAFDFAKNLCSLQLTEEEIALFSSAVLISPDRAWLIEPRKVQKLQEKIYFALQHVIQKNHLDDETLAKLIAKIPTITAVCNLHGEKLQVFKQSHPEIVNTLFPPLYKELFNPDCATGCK
Sequence of Retinoic acid receptor RXR-alpha (Homo sapiens) (P19793 whole entry, looked up, the tested form may be a part): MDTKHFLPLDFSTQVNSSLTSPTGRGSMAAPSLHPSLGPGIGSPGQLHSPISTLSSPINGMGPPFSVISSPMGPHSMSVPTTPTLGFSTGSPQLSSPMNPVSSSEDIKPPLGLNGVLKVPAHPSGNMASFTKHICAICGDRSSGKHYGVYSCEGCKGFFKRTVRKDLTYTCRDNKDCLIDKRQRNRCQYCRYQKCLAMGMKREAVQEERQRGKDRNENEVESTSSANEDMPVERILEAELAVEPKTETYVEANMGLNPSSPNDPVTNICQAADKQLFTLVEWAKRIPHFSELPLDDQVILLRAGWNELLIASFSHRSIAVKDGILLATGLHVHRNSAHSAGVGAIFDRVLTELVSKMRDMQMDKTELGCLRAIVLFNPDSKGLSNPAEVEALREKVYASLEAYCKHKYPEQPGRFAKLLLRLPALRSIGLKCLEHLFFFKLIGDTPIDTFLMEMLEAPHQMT
Sequence of human Peroxisome Proliferator-activated Receptor delta (PPARd), PPARD (gene 5467) (Q03181 whole entry, looked up, the tested form may be a part): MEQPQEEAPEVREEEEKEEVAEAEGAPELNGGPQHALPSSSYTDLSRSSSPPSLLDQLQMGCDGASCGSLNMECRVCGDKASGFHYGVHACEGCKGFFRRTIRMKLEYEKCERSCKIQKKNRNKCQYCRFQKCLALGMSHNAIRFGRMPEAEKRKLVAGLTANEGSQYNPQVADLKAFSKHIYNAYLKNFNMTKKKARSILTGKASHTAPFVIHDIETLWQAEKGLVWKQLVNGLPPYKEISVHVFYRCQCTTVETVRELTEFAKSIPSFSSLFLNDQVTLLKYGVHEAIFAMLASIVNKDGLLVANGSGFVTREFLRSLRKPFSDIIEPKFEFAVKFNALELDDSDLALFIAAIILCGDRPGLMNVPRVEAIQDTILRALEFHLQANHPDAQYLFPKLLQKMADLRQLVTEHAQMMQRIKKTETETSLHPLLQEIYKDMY

On to `CC(C)=CC(=O)O`, for which the call in experiment [1], in experiment [2], in [3] and in experiment [4] was inactive.
Turning to `NC(=O)c1cccnc1`, the call in experiment [1], in [2], in [5], in [4] and in experiment [6] was inactive.
Turning to `CC/C=C\C#N`, the result in experiment [1], in experiment [2], in experiment [3] and in experiment [6] was inactive.
As for `O=C1CCC(=O)N1`, the compound was classed as inactive in [1], in experiment [5], in [4] and in [6].
`C=CC(C)CCCC(C)(C)O` (stereo unspecified): the compound was called inactive in [1], in [5] and in experiment [4].
Consider `NC(=O)NC(N)=O`, for which the result in experiment [1], in [3], in experiment [7], in [4] and in experiment [8] was inactive.
As to `Cc1cccc(C)c1`, the outcome in [1], in experiment [2] and in experiment [6] was inactive.
`CCC=C(C)C=O`: the outcome in [2], in experiment [3], in experiment [9], in [5], in experiment [4] and in experiment [6] was inactive. For the same compound, in [8], the half-maximal activity concentration (AC50) was 26.6 µM (active).
Consider `CC(=O)C1C(=O)C=C(C)OC1=O` (stereo unspecified), for which the outcome in experiment [10], in [7], in experiment [5], in experiment [4] and in experiment [6] was inactive.
On to `Cc1ccncc1`, for which the call in experiment [3], in experiment [4] and in experiment [6] was inactive.
As for `O=C(O)c1ccccc1O`, the compound was classed as inactive in experiment [10], in experiment [2], in [3], in experiment [5] and in experiment [4].
For the compound `NC(N)=S`, the compound was classed as inactive in experiment [9], in [5] and in experiment [6].
For the compound `CN(C)C`, the compound was called inactive in [9].
On to `CC(C)COC(=O)c1ccccc1`, for which the compound was classed as inactive in experiment [3], in experiment [9] and in experiment [6].
Turning to `CC(=O)CCC(=O)O`, the outcome in experiment [2], in experiment [3], in [9], in experiment [5], in [4] and in [8] was inactive. The compound was called inactive in experiment [6].
As to `Nc1cc([N+](=O)[O-])ccc1C(=O)O`, the compound was called inactive in experiment [10], in [2], in experiment [3], in [7], in experiment [9] and in experiment [5]. The compound was classed as inactive in [4].
Regarding `CCCC1CCC(=O)CC1`, the result in [5] was inactive.
As for `CCC(CC)CO`, the result in experiment [2], in experiment [3], in experiment [8] and in [6] was inactive.
With `CCCCN(CCCC)CCCCCCN(CCCC)CCCC`, the result in [2], in experiment [9] and in experiment [6] was inactive.
On to `CC(C)C(=O)c1ccccc1`, for which the call in experiment [10], in [3], in experiment [7], in [9], in experiment [4] and in [8] was inactive.
Consider `CCC(C)(C)C1CCC(=O)CC1`, for which the call in experiment [10], in experiment [2], in [7], in experiment [5] and in [4] was inactive. The AC50 in [3] was 15.3 µM (active); in experiment [8], 50.6 µM (active).
As for `CC/C=C\CCCCO`, the result in [2], in [3], in [9], in [5], in experiment [4] and in experiment [6] was inactive.
`CCOC(=O)CC1(C)OCC(C)O1` (stereo unspecified): the compound was called inactive in experiment [3], in experiment [7], in [4] and in experiment [6].
`CC1=CC(O)CC(C)(C)C1` (stereo unspecified): the call in experiment [2], in experiment [3] and in experiment [4] was inactive.
On to `CC(C)N(c1ccccc1)C(C)C`, for which the outcome in [3], in [5], in experiment [8] and in [6] was inactive.
In the case of `CCCCC(CC)COCCO` (stereo unspecified), the call in [2], in [3], in experiment [9], in experiment [4] and in experiment [6] was inactive. Further, in experiment [8], the AC50 is 100 µM (active).
Regarding `CCCO`, the call in experiment [10], in [3], in [7] and in [5] was inactive.
For the compound `Nc1ccn([C@H]2CC[C@@H](CO)O2)c(=O)n1`, the outcome in experiment [2], in experiment [3], in experiment [5], in experiment [4] and in [6] was inactive.
For the compound `OC[C@@H](O)[C@H](O)[C@@H](O)[C@@H](O)CO`, the result in experiment [10], in experiment [3], in [7] and in experiment [4] was inactive. The AC50 in experiment [8] was 54.2 µM (active).
Consider `CCCc1ccc(N)cc1`, for which the outcome in experiment [2] and in experiment [4] was inactive.
As for `CC1=CCC(=C(C)C)CC1`, the call in experiment [2], in [4] and in [8] was inactive. Moreover, the concentration at half-maximal activity (AC50) in experiment [3] is 6.82 µM (active).
Turning to `O=C(O)c1cccc(Cl)n1`, the call in [3], in experiment [4], in experiment [8] and in experiment [6] was inactive.
Take `C=COCC1CCC(COC=C)CC1` (stereo unspecified): the compound was called inactive in experiment [2], in [3], in [9], in experiment [4], in experiment [8] and in experiment [6].
For `CC1=CCC(C(C)C)=CC1`, the compound was classed as inactive in experiment [4] and in experiment [8].
As for `CC(C)CCOC(=O)CC(C)C`, the call in experiment [2], in experiment [3], in experiment [9], in [4] and in [6] was inactive. Further, the AC50 in experiment [8] was 100 µM (active).
